Where “and” joins values, the source holds several entries; their conditions need not be identical. Equal values may be shown once. More than one record can exist for a structure, and the calls need not agree. Calls of active or inactive are those of the source. The calls were made as follows: active = hit-call score of the fitted dose curve at least 0.9, where 1 is the maximum; inactive = score below 0.9.
How the values were obtained:
[1] = read-out: TIMP metallopeptidase inhibitor 2 (TIMP2), TIMP2 (gene 7077); assay: BSK_KF3CT_TIMP2: BioMAP Diversity Plus: KF3CT Assay for TIMP metallopeptidase inhibitor 2 (TIMP2) Biomarker Activity (AID 2283071); conditions: primary human keratinocytes with fibroblasts; actives raise or lower the signal
Procedure, shortened: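 Measurements come from ELISA detection of TIMP-2 at 24 hours in a dosed human keratinocyte and foreskin fibroblast co-culture. DMSO serves as negative control and baseline.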

[2] = read-out: Transforming growth factor beta 1 (TGFb1), TGFB1 (gene 7040); assay: BSK_KF3CT_TGFb1: BioMAP Diversity Plus: KF3CT Assay for Transforming growth factor beta 1 (TGFb1) Biomarker Activity (AID 2283072); conditions: primary human keratinocytes with fibroblasts; actives raise or lower the signal
Procedure, shortened: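 TGF-b1 ELISA on a 24 h dosed co-culture of human keratinocytes and foreskin fibroblasts; cytotoxicity tracked in parallel cultures by SRB staining.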

[3] = read-out: C-C motif chemokine 2 (Homo sapiens) (UniProt P13500); assay: BSK_KF3CT_MCP1: BioMAP Diversity Plus: KF3CT Assay for Monocyte Chemoattractant Protein 1 (MCP1/CCL2) Biomarker Activity (AID 2283073); conditions: primary human keratinocytes with fibroblasts; actives raise or lower the signal
Procedure, shortened: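 Biomarker MCP-1 is measured by ELISA in primary human keratinocytes co-cultured with foreskin fibroblasts, 24 h after chemical treatment; DMSO serves as the negative control and activity baseline.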

[4] = read-out: Matrix Metallopeptidase 9 (MMP9), MMP9 (gene 4318); assay: BSK_KF3CT_MMP9: BioMAP Diversity Plus: KF3CT Assay for Matrix Metallopeptidase 9 (MMP9) Biomarker Activity (AID 2283074); conditions: primary human keratinocytes with fibroblasts; actives raise or lower the signal;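 as to AC50: MMP9 protein level quantified by ELISA in the co-culture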
Procedure, shortened: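 MMP-9 quantified by ELISA after 24 h chemical treatment of primary human skin keratinocyte/fibroblast co-cultures; gain or loss fitted against DMSO, with parallel SRB staining (0.1% SRB, 560 nm) for overt cytotoxicity.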

[5] = read-out: urokinase plasminogen activator (uPA), PLAU (gene 5328); assay: BSK_KF3CT_uPA: BioMAP Diversity Plus: KF3CT Assay for urokinase plasminogen activator (uPA) Biomarker Activity (AID 2283075); conditions: primary human keratinocytes with fibroblasts; actives raise or lower the signal
Procedure, shortened: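 ELISA read-out of uPA 24 h after dosing human skin keratinocytes co-cultured with foreskin fibroblasts. Signal change fitted both ways relative to DMSO; sulforhodamine B on parallel cultures marks overt cytotoxicity.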

[6] = read-out: E-selectin (Homo sapiens) (UniProt P16581); assay: BSK_LPS_Eselectin: BioMAP Diversity Plus: LPS Assay for Eselectin Biomarker Activity (AID 2283077); conditions: primary human HUVEC with PBMC; actives raise or lower the signal
Procedure, shortened: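 Dose chemical onto LPS-driven HUVEC/PBMC co-culture; after 24 h, run ELISA for E-selectin; fit up- and down-going responses relative to DMSO control.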

[7] = read-out: Interleukin-8 (IL8), CXCL8 (gene 3576); assay: BSK_LPS_IL8: BioMAP Diversity Plus: LPS Assay for Interleukin-8 (IL8) Biomarker Activity (AID 2283078); conditions: primary human HUVEC with PBMC; actives raise or lower the signal
Procedure, shortened: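 In this LPS system, chemical-treated human umbilical vein endothelium/PBMC co-cultures were harvested at 24 h for IL-8 ELISA.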

[8] = BSK_LPS_SRB: Viability Assessment in the BioMAP Diversity Plus: LPS Assay (AID 2283079); conditions: primary human HUVEC with PBMC;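 also: total protein by sulforhodamine B absorbance as a cytotoxicity measure; measured one day after compound addition; fitted in both directions against DMSO so loss or gain of signal counts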
Procedure, shortened: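 Cytotoxicity endpoint in human endothelial–PBMC co-culture: 24 h exposure, then SRB (0.1%) staining, 560 nm read.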

[9] = read-out: Interleukin-1 alpha (IL1a), IL1A (gene 3552); assay: BSK_LPS_IL1a: BioMAP Diversity Plus: LPS Assay for Interleukin-1 alpha (IL1a) Biomarker Activity (AID 2283080); conditions: primary human HUVEC with PBMC; actives raise or lower the signal
Procedure, shortened: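 Primary human HUVEC and PBMC co-culture stimulated with LPS is dosed and harvested at 24 h. Both increases and decreases in ELISA-measured IL-1a are scored relative to DMSO.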

[10] = read-out: Monocyte Chemoattractant Protein-1 (MCP1), CCL2 (gene 6347); assay: BSK_LPS_MCP1: BioMAP Diversity Plus: LPS Assay for Monocyte Chemoattractant Protein-1 (MCP1) Biomarker Activity (AID 2283081); conditions: primary human HUVEC with PBMC; actives raise or lower the signal;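 as to AC50: secreted MCP-1 protein quantified by ELISA in culture supernatant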
Procedure, shortened: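 Values derive from bidirectional fitting against DMSO of ELISA-measured MCP-1 in a human primary endothelial and mononuclear cell co-culture, 24 h after chemical addition under LPS activation.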

[11] = BSK_LPS_PGE2: BioMAP Diversity Plus: LPS Assay for Prostaglandin E2 (PGE2) Biomarker Activity (AID 2283082); conditions: primary human HUVEC with PBMC; actives raise or lower the signal;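 as to AC50: secreted prostaglandin E2 measured by ELISA in LPS-stimulated co-culture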
Procedure, shortened: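 Primary human endothelial cells and blood mononuclear cells, co-cultured with LPS, receive test chemical; PGE2 ELISA follows at 24 h, with SRB-stained parallel cultures flagging cytotoxicity.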

[12] = read-out: Macrophage colony-stimulating factor (MCSF), CSF1 (gene 1435); assay: BSK_LPS_MCSF: BioMAP Diversity Plus: LPS Assay for Macrophage colony-stimulating factor (MCSF) Biomarker Activity (AID 2283083); conditions: primary human HUVEC with PBMC; actives raise or lower the signal
Procedure, shortened: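 Bidirectional fit versus DMSO of ELISA-measured M-CSF in co-cultured human umbilical vein endothelial cells and PBMC, sampled 24 h after dosing.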

[13] = read-out: Tissue Factor, F3 (gene 2152); assay: BSK_LPS_TissueFactor: BioMAP Diversity Plus: LPS Assay for Tissue Factor Biomarker Activity (AID 2283084); conditions: primary human HUVEC with PBMC; actives raise or lower the signal
Procedure, shortened: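 Read-out: CD142 ELISA, 24 h. System: LPS-driven human endothelial/PBMC co-culture. Analysis: up- or down-signal fitted against DMSO.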

[14] = read-out: Tumor necrosis factor (Homo sapiens) (UniProt P01375); assay: BSK_LPS_TNFa: BioMAP Diversity Plus: LPS Assay for Tumour Necrosis Factor alpha (TNFa) Biomarker Activity (AID 2283085); conditions: primary human HUVEC with PBMC; actives raise or lower the signal;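 as to AC50: TNFa protein level quantified by ELISA in the co-culture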
Procedure, shortened: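 ELISA-based TNFa endpoint in a human endothelial–PBMC co-culture sampled 24 h post-exposure. Curves were fitted in both directions using DMSO as baseline of activity.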

[15] = read-out: Vascular cell adhesion molecule 1 (VCAM1), VCAM1 (gene 7412); assay: BSK_LPS_VCAM1: BioMAP Diversity Plus: LPS Assay for Vascular cell adhesion molecule 1 (VCAM1) Biomarker Activity (AID 2283086); conditions: primary human HUVEC with PBMC; actives raise or lower the signal
Procedure, shortened: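 Measured by ELISA: VCAM-1 in LPS-activated HUVEC/PBMC co-cultures 24 h after treatment. Values reflect bidirectional fitting with DMSO as baseline.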

CD38, CD38 (gene 952) = assay: BSK_SAg_CD38: BioMAP Diversity Plus: SAg Assay for CD38 Biomarker Activity (AID 2283087); conditions: primary human HUVEC with PBMC; actives raise or lower the signal
Procedure, shortened: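 Measures CD38 on a human endothelial/PBMC co-culture driven by SEB and TSST-1, 24 h after compound exposure, using ELISA with fluorescence detection; DMSO defines baseline for bidirectional curve fitting.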

CD40, CD40 (gene 958) [16] = assay: BSK_SAg_CD40: BioMAP Diversity Plus: SAg Assay for CD40 Biomarker Activity (AID 2283088); conditions: primary human HUVEC with PBMC; actives raise or lower the signal
Procedure, shortened: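 Endpoint derived by fitting increases or decreases versus DMSO controls. CD40 is detected by fluorescence ELISA in a human vascular co-culture of endothelium and PBMC at 24 h.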

[17] = read-out: Monocyte Chemoattractant Protein-1 (MCP1), CCL2 (gene 6347); assay: BSK_SAg_MCP1: BioMAP Diversity Plus: SAg Assay for Monocyte Chemoattractant Protein-1 (MCP1) Biomarker Activity (AID 2283090); conditions: primary human HUVEC with PBMC; actives raise or lower the signal
Procedure, shortened: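 Values derive from bidirectional fitting of ELISA-measured MCP1 against DMSO controls. Readings were taken 24 h after dosing human vascular endothelial cells co-cultured with peripheral blood mononuclear cells under superantigen stimulation.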

CD69, CD69 (gene 969) = assay: BSK_SAg_CD69: BioMAP Diversity Plus: SAg Assay for CD69 Biomarker Activity (AID 2283089); conditions: primary human HUVEC with PBMC; actives raise or lower the signal;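 as to AC50: cell surface CD69 protein quantified by ELISA with fluorescence detection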
Procedure, shortened: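 Endothelial/PBMC co-culture; chemical added; 24 h incubation; CD69 ELISA with fluorescence detection; bidirectional fit vs DMSO.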

CD40, CD40 (gene 958) [18] = assay: BSK_LPS_CD40: BioMAP Diversity Plus: LPS Assay for CD40 Biomarker Activity (AID 2283076); conditions: primary human HUVEC with PBMC; actives raise or lower the signal
Procedure, shortened: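 Using a multiplexed primary human co-culture (umbilical vein endothelium plus PBMC), CD40 was read by ELISA 24 h after dosing, with cytotoxicity tracked by sulforhodamine B staining of parallel cultures and activity fitted bidirectionally versus DMSO.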

Measured: AC50

Tumor necrosis factor (Homo sapiens), sequence (P01375 whole entry, looked up): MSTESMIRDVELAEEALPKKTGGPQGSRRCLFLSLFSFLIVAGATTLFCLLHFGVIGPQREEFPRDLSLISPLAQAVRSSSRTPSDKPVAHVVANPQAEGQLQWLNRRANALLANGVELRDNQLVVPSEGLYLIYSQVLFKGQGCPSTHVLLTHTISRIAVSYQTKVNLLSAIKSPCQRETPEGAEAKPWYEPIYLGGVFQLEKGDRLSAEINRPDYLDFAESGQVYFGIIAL
E-selectin (Homo sapiens), sequence (P16581 whole entry, looked up): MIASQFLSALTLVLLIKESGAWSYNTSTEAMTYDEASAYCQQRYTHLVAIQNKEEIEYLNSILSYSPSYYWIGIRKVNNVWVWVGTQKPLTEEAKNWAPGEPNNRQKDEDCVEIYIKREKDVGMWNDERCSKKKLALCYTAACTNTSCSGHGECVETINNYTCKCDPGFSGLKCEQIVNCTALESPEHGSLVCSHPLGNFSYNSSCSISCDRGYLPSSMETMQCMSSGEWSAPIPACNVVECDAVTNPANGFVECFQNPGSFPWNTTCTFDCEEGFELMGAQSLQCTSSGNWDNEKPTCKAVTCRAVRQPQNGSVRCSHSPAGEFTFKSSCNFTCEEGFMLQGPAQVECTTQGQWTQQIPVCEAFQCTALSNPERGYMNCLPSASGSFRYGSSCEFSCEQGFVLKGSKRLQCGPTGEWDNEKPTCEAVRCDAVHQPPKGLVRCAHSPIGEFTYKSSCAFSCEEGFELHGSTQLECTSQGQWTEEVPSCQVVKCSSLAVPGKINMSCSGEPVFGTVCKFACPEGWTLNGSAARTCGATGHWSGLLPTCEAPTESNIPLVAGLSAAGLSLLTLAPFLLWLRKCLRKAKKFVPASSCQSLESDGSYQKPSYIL

CCOP(=S)(OCC)Oc1ccc2c(C)c(Cl)c(=O)oc2c1
inactive: [1] | [2] | [3] | [4] | [5] | [6] | [7] | [8] | [9] | [10] | [11] | [12] | [13] | [14] | [15] | CD38, CD38 (gene 952) | CD40, CD40 (gene 958) [16] | [17]

Nc1nc(N)nc(NC2CC2)n1
inactive: [1] | [2] | [3] | [4] | [5] | [6] | [7] | [8] | [9] | [10] | [11] | [12] | [13] | [14] | [15] | CD40, CD40 (gene 958) [16] | CD69, CD69 (gene 969) | [17]

CCOP(=S)(OCC)Oc1cc(C)nc(C(C)C)n1
inactive: [1] | [2] | [3] | [4] | [5] | CD40, CD40 (gene 958) [18] | [6] | [7] | [8] | [9] | [10] | [11] | [12] | [13] | [15] | CD38, CD38 (gene 952) | CD40, CD40 (gene 958) [16] | [17]
active: [14] 20 µM

O=[N+]([O-])c1cc(C(F)(F)F)c(Cl)c([N+](=O)[O-])c1Nc1ncc(C(F)(F)F)cc1Cl
active: [2] 7.7 µM | [3] 1.71 µM and 15.5 µM | [4] 991 nM and 5.6 µM | [5] 1.37 µM and 7.61 µM | CD40, CD40 (gene 958) [18] 1.44 µM and 6.49 µM | [6] 1.55 µM and 3.22 µM | [7] 2.33 µM and 3.94 µM | [8] 2 µM and 3.96 µM | [9] 1.35 µM and 2.31 µM | [10] 1.52 µM and 3.74 µM | [11] 7.89 µM and 3.71 µM | [12] 1.49 µM and 2.86 µM | [13] 1.44 µM and 2.17 µM | [14] 1.81 µM | [15] 1.5 µM and 2.05 µM | CD40, CD40 (gene 958) [16] 1.51 µM and 1.86 µM | CD69, CD69 (gene 969) 1.91 µM and 3.73 µM | [17] 2.24 µM and 3.79 µM
inactive: [2] | [14]

Cc1nn(-c2cc(NS(C)(=O)=O)c(Cl)cc2Cl)c(=O)n1C(F)F
inactive: [1] | [2] | [3] | [4] | [5] | [6] | [7] | [8] | [9] | [10] | [11] | [12] | [13] | [14] | [15] | CD38, CD38 (gene 952) | CD40, CD40 (gene 958) [16] | [17]

CCOP(=S)(Oc1cnc(C(C)(C)C)nc1)OC(C)C (stereo unspecified)
active: [4] 27.1 µM | CD40, CD40 (gene 958) [18] 37.9 µM | [6] 30.9 µM | [7] 30.5 µM | [8] 30.3 µM | [9] 36.7 µM | [10] 32.2 µM | [11] 31.8 µM | [12] 32.6 µM | [13] 33.1 µM | [14] 36.5 µM | [15] 32.5 µM | CD38, CD38 (gene 952) 36.2 µM | CD40, CD40 (gene 958) [16] 30.8 µM | [17] 30.7 µM
inactive: [2] | [3] | [5]
